Source: PubChem BioAssay

Test system: Fibrinogen (Alexa647-labelled)
Experiment: fibrinogen binders on compound microarrays, profiling panel, artefact control for SMM control-protein annotation, biochemical, small-molecule microarray, 635/667 nm fluorescence (AID 1131);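 further: z-score merges 667 nm fluorescence with per-spot signal-to-noise over triplicate slides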
Conditions: fibrinogen-A647 binding fluorescence, higher = more signal

Structure (SMILES)	composite z-score
CN1C=C(C(=O)OCCS(C)(=O)=O)C(C(=O)OCCS(C)(=O)=O)=CC(c2ccc(CO)cc2)=CC1c1cccs1 (stereo not given)	0.983
CS(=O)(=O)CCOC(=O)C1=CC(CCCO)=CC(C2CC2)N(Cc2cccc(OC(F)(F)F)c2)C=C1C(=O)OCCS(C)(=O)=O (stereo not given)	0.701
CC(C)[C@H]1NC(=O)[C@@]23C(=O)N[C@@H](Cc4ccccc4)C2[C@H](C)[C@@]2(C)O[C@H]2C3/C=C/C/C=C\CNC(=O)[C@H](Cc2ccccc2)NC1=O (stereo not given in full)	0.982
Cc1ccc(S[C@]2(C(=O)NCc3ccccc3)CC(=O)N(Cc3cc(C(F)(F)F)cc(C(F)(F)F)c3)[C@@H]2c2ccc(CO)cc2I)cc1	-0.885
CN(C)C(=O)[C@@]1(Cc2ccccc2N=[N+]=[N-])N=C(c2ccc(OCCCO)cc2)O[C@H]1c1ccccc1	0.992
COCC1=C2[C@@H](CCc3ccccc3)OB(O)C[C@@H]2[C@@H]2C(=O)N(C)C(=O)[C@@H]2C1	0.353
O=C1C2C=CC(C(O)c3ccco3)N(Nc3ccccc3)C2C(=O)N1c1ccccc1 (stereo not given)	-1.58
NC(=O)[C@H]1[C@@H]2C(=O)O[C@@H](c3ccccc3)[C@@H](c3ccccc3)N2[C@@H](c2ccc(O)cc2)[C@]12C(=O)Nc1ccc(C#CC3=CCCCC3)cc12	0.587
C=C(/C(=C/C[C@@H](OC(=O)c1ccncc1)c1cccc(OCCO)c1)c1cnc2ccccc2c1)C(C)C	0.807
CC(C)[C@H]1NC(=O)[C@@]23C(=O)N[C@@H](Cc4ccccc4)C2[C@H](C)[C@@]2(C)O[C@H]2C3/C=C/CCC/C=C/CNC(=O)[C@H](Cc2ccccc2)NC1=O (stereo not given in full)	-0.684
